The list is not random: actives were taken first. Their share in the collection is about 1.6%.
KCNQ2 inh = rat KCNQ2 potassium channel inhibitors, primary screen, cell-based, CHO-K1, FluxOR thallium flux, B-score; Potassium voltage-gated channel subfamily KQT member 2 (Rattus norvegicus), O88943; 20 min; hits give low values; B-score at 10 µM; 310,000 compounds, 1.1% hits; AID 2156, 2009;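 active = fluorescence ratio B-score at most minus 3 library SDs, with starting brightness B-score within 2 library SDs, cut at about -5.5 in these data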
Target sequence (O88943 whole entry, looked up): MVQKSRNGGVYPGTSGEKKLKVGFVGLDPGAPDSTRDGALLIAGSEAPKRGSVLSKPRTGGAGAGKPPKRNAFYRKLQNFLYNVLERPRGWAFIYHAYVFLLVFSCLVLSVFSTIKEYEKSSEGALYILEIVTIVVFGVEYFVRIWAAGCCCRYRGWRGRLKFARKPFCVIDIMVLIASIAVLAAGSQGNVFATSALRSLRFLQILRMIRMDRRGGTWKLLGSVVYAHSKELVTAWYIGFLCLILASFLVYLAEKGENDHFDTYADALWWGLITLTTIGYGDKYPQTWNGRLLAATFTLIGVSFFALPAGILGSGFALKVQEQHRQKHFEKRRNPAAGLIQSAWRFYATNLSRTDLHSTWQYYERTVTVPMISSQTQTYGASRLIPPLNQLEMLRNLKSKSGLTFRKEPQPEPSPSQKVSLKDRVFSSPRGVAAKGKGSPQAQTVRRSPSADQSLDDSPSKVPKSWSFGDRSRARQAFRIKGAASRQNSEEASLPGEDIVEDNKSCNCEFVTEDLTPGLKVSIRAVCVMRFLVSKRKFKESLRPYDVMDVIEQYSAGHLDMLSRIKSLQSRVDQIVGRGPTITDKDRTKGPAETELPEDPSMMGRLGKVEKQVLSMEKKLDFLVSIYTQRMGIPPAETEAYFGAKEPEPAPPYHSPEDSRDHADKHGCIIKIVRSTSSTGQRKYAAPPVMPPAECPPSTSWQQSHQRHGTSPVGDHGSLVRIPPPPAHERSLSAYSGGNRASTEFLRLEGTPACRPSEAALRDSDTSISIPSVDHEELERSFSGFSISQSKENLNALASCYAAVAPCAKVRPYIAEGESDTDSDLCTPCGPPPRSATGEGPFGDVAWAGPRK
KCNQ2 enhance = potentiators of rat KCNQ2 potassium channel; AID 2239, 2010; 310,000 compounds, 0.54% hits; CHO-K1 KCNQ2, FluxOR thallium flux fluorescence; hits give high values; B-score at 10 µM; Potassium voltage-gated channel subfamily KQT member 2 (Rattus norvegicus), O88943;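 active = fluorescence ratio B-score at least 3 SD of library B-scores, with initial fluorescence B-score within 3 of them, cut at about 5.3 in these data; same plate scores as AID 2156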;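 also: B-score of peak minus minimum over baseline fluorescence ratio after K+ and Tl+ stimulus; positive B-score means potentiation of KCNQ2 with more thallium influx and brighter signal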
Large screens that a line does not name were inactive.

O=C(NCc1ccccn1)C(=O)Nc1cccc2ccccc12	none
CCCC(C(=O)Nc1cc(S(=O)(=O)N2CCOCC2)ccc1OC)c1ccccc1 (stereo not given)	none (no result: KCNQ2 enhance)
COc1ccc2c(c1)CCN1C2CCN2C(=O)CCC21 (stereo not given)	none (no result: KCNQ2 enhance)
CN(Cc1ccccc1)C(=O)COc1ccc(C(C)(C)C)cc1	KCNQ2 inh -5.6
Cc1c(Cl)cccc1NCC(=O)Nc1ccc(Cl)cc1F	KCNQ2 inh -6.76
O=C(COc1ccc([N+](=O)[O-])cc1)N(Cc1ccccc1)Cc1ccccc1	KCNQ2 inh -5.8
CCN1/C(=C\c2ccc3cc(C)ccc3[n+]2CC)Sc2cc(C)c(C)cc21	none (no result: KCNQ2 enhance)
CCOC(=O)c1c(C)n(C)c2ccc(OCC(O)CNCCc3ccccc3)cc12 (stereo not given)	none
Cc1ccccc1/C=C1\CCCc2ccccc2C1=O	none (no result: KCNQ2 enhance)
COc1ccc(Cl)cc1C(=O)N(Cc1nc(-c2cccc(C)c2)no1)C(C)C	none (no result: KCNQ2 enhance)
Fc1ccc2nc(Nc3nc4c(F)cccc4s3)sc2c1	KCNQ2 enhance 14.5
COc1ccc(N2CCN(c3ncnc4scc(-c5ccc(C)cc5)c34)CC2)cc1	none
CCCn1c(SCC(=O)Nc2ccccc2-c2ccccc2)nnc1-c1ccoc1C	KCNQ2 inh -5.8
CCOC(=O)C(C)(C)N(Cc1ccccc1C)S(=O)(=O)c1ccc(Cl)c([N+](=O)[O-])c1	KCNQ2 inh -7.25
COc1ccc(/C=C2\CCCC3C2=NN(C(=O)CSc2ncn[nH]2)C3c2ccc(OC)cc2)cc1 (stereo not given)	none (no result: KCNQ2 enhance)
CCOc1ccc(C(=O)N2CCN(c3cccc(C)c3C)CC2)cc1	KCNQ2 inh -5.81
Cc1sc2ncnc(N3CCC(C(=O)N(CC(C)C)c4nc5ccccc5s4)CC3)c2c1C	KCNQ2 inh -6.24
CC(C)(CNC(=O)c1cccc(S(=O)(=O)Nc2ccc(Br)cc2)c1)N1CCOCC1	none (no result: KCNQ2 enhance)
NC(=O)NS(=O)(=O)Oc1ccccc1	none
Cc1ccc(NC(=S)NCc2ccco2)c(C)c1	none
C[C@@H](CSc1ccccc1)CN1CC[C@H](C(C)(C)C)CCC1=O	KCNQ2 inh -7.2
O=c1c2ccccc2c(C=NC2CCS(=O)(=O)C2)c(O)n1-c1ccccc1 (stereo not given)	none
Cc1sc2nc(CSc3ccccc3)nc(N3CCOCC3)c2c1C	KCNQ2 inh -5.9
Cc1cc(S(=O)(=O)n2ccnc2)c(Cl)cc1Cl	none
Cc1ccc(-n2nc3c(=O)n(C(C)C(=O)NCCCc4ccccc4)nc(C)c3c2C)cc1 (stereo not given)	none (no result: KCNQ2 enhance)
CCOC(=O)C1CN(S(C)(=O)=O)c2cc(CC(=O)OC)ccc2O1 (stereo not given)	none (no result: KCNQ2 enhance)
CC(C)CCC1(CCNC(C)c2cccs2)CCOC(C)(C)C1 (stereo not given)	none
CSCCC(NC(=O)c1ccc(Cl)cc1Cl)C(=O)NCc1ccccn1 (stereo not given)	none (no result: KCNQ2 enhance)
COc1ccc(Cn2nnc3c(=O)[nH]c(C4CCN(S(=O)(=O)c5ccc(C)cc5)CC4)nc32)cc1	none (no result: KCNQ2 enhance)
C=C(C)CSc1nc2sc3c(c2c(=O)n1-c1ccccc1)CCN(C)C3	none
O=C(Nc1ccccc1)Nc1nc(-c2ccc(F)cc2)cs1	none (no result: KCNQ2 enhance)
O=C(CCc1nnc(C2(c3ccc(Cl)cc3)CCC2)o1)NCCCn1cccn1	none
Cc1nn(C(C)C(=O)O)c(=O)c2c1sc1ccccc12 (stereo not given)	none (no result: KCNQ2 enhance)
CCN(CC)S(=O)(=O)c1ccc(NN=c2c(=O)c3ccccc3c2=O)cc1	none
COc1ccc(/C=N/NC(=O)c2cc3c(ccc4ccccc43)o2)c(OC)c1	KCNQ2 inh -6.31
N#C/C(N)=C(/C#N)N=Cc1cccc(Cl)c1	none (no result: KCNQ2 enhance)
O=C(/C=C/c1cccs1)N1CCC2(CC1)Oc1ccc(Cl)cc1C(=O)C21CC(c2cccnc2)=NO1 (stereo not given)	KCNQ2 inh -6.8
Cc1cccc(NC(=O)NC(C)C(c2ccccc2)N2CCN(C)CC2)c1 (stereo not given)	none (no result: KCNQ2 enhance)
Cc1ccc(Cc2c(C)[nH]c(=S)[nH]c2=O)cc1	none (no result: KCNQ2 enhance)
CCN1C(=O)C(CC(=O)Nc2ccc(F)cc2)N(CCc2ccc(OC)cc2)C1=S (stereo not given)	KCNQ2 inh -6.7
COC(=O)CCC(=O)Nc1cccc2ccccc12	none
Cn1c(C(O)C(O)c2ccccc2)nc2ccccc21 (stereo not given)	none
O=C(NN1C(=O)c2ccccc2C1=O)C1C2CCCCC21 (stereo not given)	none (no result: KCNQ2 enhance)
CN(C)/C=C(/C#N)C(=O)c1cccc(Oc2ccc(C(C)(C)C)cc2)c1	KCNQ2 inh -7.8
COc1ccc(/C=N/Nc2nc(C)cc(-c3ccccc3)n2)c(OC)c1	none
O=C(NCc1n[nH]c(=S)n1-c1ccc(Br)cc1)c1ccc(S(=O)(=O)N2CCOCC2)cc1	none (no result: KCNQ2 enhance)
CCCOc1cccc(-c2cc(C(=O)N/N=C/c3cccnc3)c3ccccc3n2)c1	KCNQ2 inh -5.8
Cc1ccc2c(Cl)cc(Cl)c(OCC(=O)NC(C)(C)C)c2n1	KCNQ2 inh -7.05
COc1ccc(N2C(=O)/C(=C\c3ccco3)N=C2SCC(=O)N(C(C)C)C(C)C)cc1Cl	none (no result: KCNQ2 enhance)
O=C1c2ccccc2C(Nc2ccc(S(=O)(=O)N3CCCCCC3)cc2)N1c1ccccn1 (stereo not given)	none (no result: KCNQ2 enhance)
CCOC(=O)C1=C(C)N(c2ccccc2)C(=O)/C1=C\c1ccco1	KCNQ2 inh -5.96
Cc1ccc(CNC(=O)CS(=O)(=O)c2cn(CC(=O)N3CCOCC3)c3ccccc23)cc1	none (no result: KCNQ2 enhance)
COc1cc(OC)cc(C(=O)NCCCCNC(=O)c2cc(OC)cc(OC)c2)c1	none
Cn1cc(CC(=O)NC2CCCCC2)c2ccccc21	KCNQ2 enhance 5.38
CC(C)=CC(=O)Nc1ccc(OCc2ccccc2)cc1	KCNQ2 enhance 7.6
COc1ccc(S(=O)(=O)N2CCCOC2CNC(=O)C(=O)NCCc2ccco2)cc1 (stereo not given)	none (no result: KCNQ2 enhance)
Cc1ccc(NCC(=O)Nc2cccc(S(=O)(=O)N(C)C)c2)cc1S(=O)(=O)N1CCCCCC1	none (no result: KCNQ2 enhance)
O=C(Nc1ncccn1)c1cc(-c2cccc(Br)c2)nc2ccccc12	none (no result: KCNQ2 enhance)
CC(C)c1cc(C(=O)N2CCCC(N3CCN(c4ccc(F)cc4)CC3)C2)no1 (stereo not given)	none (no result: KCNQ2 enhance)
CCOc1ccccc1Nc1cc(C)c2cccc(C)c2n1	KCNQ2 inh -5.8
CC1CN(c2nc3ccccc3nc2C(C#N)C(=O)NCc2ccc3c(c2)OCO3)CC(C)O1 (stereo not given)	KCNQ2 inh -5.63
CCCC1/C(=N/O)CC(c2ccccc2)NC1c1ccccc1 (stereo not given)	none (no result: KCNQ2 enhance)
CC(C)c1nc(CNC(=O)CCc2nnc(-c3ccsc3)o2)cs1	none
CC(C)CSC1=NSC2=NC(=O)/C(=C\c3cccs3)C(=N)N12	KCNQ2 enhance 7.4
O=C1CC(C(=O)N2CCN(S(=O)(=O)c3cccc(F)c3)CC2)CN1Cc1ccccc1Cl (stereo not given)	none (no result: KCNQ2 enhance)
COc1ccccc1N(Cc1ccccc1)S(=O)(=O)c1cccc(C(=O)Nc2ccccn2)c1	none (no result: KCNQ2 enhance)
COc1ccc([N+](=O)[O-])cc1/C=N/NC(=O)CNC(=O)C(c1ccccc1)c1ccccc1	KCNQ2 inh -6.06
CCC(C)(C(=O)NC1CCCCC1)N(Cc1ccco1)C(=O)Cc1cccs1 (stereo not given)	none (no result: KCNQ2 enhance)
Cc1nnc(SCC(=O)Nc2cc(S(C)(=O)=O)ccc2Cl)n1Cc1ccccc1	none (no result: KCNQ2 enhance)
CNC(=S)Nc1sc2c(c1C(=O)OC)CCC2	KCNQ2 enhance 5.6
CCOC(=O)C1=C(C)NC(C)=C(C(=O)OC)C1c1cccc(Cl)c1Cl (stereo not given)	KCNQ2 inh -7.5
Cc1cc(C(=O)CSc2nc3ccc(Cl)cc3[nH]2)c(C)n1C	KCNQ2 inh -6.3
Cc1[nH]n(-c2ccccc2)c(=O)c1C(=O)c1ccccc1	none (no result: KCNQ2 enhance)
Cc1occc1C(=O)NC(C)CCc1ccccc1 (stereo not given)	none

Bioassay records from PubChem.
